Rows were chosen to be rich in hits. Some 2.3% of all compounds tested hit in one or more screens of this group.
MEKK2 WT-MEK5: raises or lowers MEK5 binding to wildtype human MEKK2 PB1 domain. bead flow cytometry, Alexa488-MEK5 binding to MEKK2 WT; actives lie on both sides. binding response (% of control), % at 10 µM. actives 1.1% (n = 290,000). AID 1531; in the data active means binding response below about 67% or above about 130%; inconclusive means no clear call, values can overlap the other calls; inactive means in between
UBC13 polyUb: inhibitors of human UBC13 polyubiquitin chain formation; P61088; TR-FRET; inhibition, % at 20 µM; actives 0.47% (n = 330,000); in the data active means inhibition above about 45%, passing the limit was not always enough; inconclusive means no clear call, values can overlap the other calls
MEKK2 mut-MEK5: signal of MEK5 binding to mutant human MEKK2 PB1 domain; bead flow cytometry, Alexa488-MEK5 binding to MEKK2 mutant; percent response, % at 10 µM; actives 0.35% (n = 290,000); in the data active means percent response above about 24%, passing the limit was not always enough
MEKK3 PB1 HTS: raises or lowers MEK5 binding to the human MEKK3 PB1 domain; Q99759; actives 1.4% (n = 290,000); bead-based flow cytometry, Alexa488-MEK5 binding to MEKK3; actives lie on both sides; 0 = blocked by unlabeled MEK5, 100 = vehicle; binding response (% of control), % at 10 µM;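 active means binding response more than 3 SD above or below the average of its plate-row segment, actives on both sides; inconclusive means wells at one plate position flagged as instrument error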;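 further: Alexa488 bead fluorescence after subtracting the streptavidin-only scavenger bead signal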
Target sequence (Q99759 whole entry, looked up, the tested form may be a part): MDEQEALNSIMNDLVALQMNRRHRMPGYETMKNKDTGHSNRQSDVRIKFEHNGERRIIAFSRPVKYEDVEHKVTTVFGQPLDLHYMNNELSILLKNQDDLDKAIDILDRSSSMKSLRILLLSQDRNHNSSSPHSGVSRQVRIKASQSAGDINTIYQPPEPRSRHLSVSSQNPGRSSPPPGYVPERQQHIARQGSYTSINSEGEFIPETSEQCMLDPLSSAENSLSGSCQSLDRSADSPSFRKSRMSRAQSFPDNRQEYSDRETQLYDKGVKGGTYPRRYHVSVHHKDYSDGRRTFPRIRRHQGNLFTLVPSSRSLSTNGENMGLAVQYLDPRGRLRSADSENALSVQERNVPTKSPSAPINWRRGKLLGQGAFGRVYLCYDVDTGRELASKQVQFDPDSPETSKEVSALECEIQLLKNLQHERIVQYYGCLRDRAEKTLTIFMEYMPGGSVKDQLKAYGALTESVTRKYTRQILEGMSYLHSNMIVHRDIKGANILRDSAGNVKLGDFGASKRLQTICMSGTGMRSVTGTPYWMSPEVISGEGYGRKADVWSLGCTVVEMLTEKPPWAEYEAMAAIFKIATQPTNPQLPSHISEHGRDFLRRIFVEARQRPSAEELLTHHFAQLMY
Casp3 counter: caspase-3 inhibition (UBC13 counter-screen). shares compounds with UBC13 polyUb. Recombinant caspase-3, Caspase-Glo 3/7 luminescence, 60 min. inhibition, % at 20 µM. actives 4% (n = 1,400);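 active means mean inhibition across replicates above about 26%, limit read from the data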
UBC13 conf: human UBC13 polyubiquitin inhibition, confirmed. shares compounds with UBC13 polyUb. UBC13 polyubiquitination, TR-FRET, biochemical. inhibition, % at 10 µM. actives 68% (n = 1,400). AID 488859; in the data active means inhibition above about 45%; inconclusive means no clear call, values can overlap the other calls
Of the large screens only hits and unclear results are named; the others gave an inactive call (follow-up assays come after a bar, where shown).

CCc1nnc(SCC(=O)Nc2ccccc2Cl)nc1CC	none
CN(C)CCCNC(=O)CC1C[C@H](C(=O)N2CCCCC2)[C@@]2(CCc3ccccc3)c3[nH]c4ccccc4c3CCN2C1=O (some centres undefined)	UBC13 polyUb 47 (no result: MEKK2 WT-MEK5, MEKK2 mut-MEK5, MEKK3 PB1 HTS) | Casp3 counter inactive | UBC13 conf inactive
COc1ccnc2c1c(=O)n(Cc1ccc(Cl)cc1)c(=O)n2C	UBC13 polyUb 71 | Casp3 counter inactive | UBC13 conf inconclusive
O=C(CSc1nc(C2CC2)nc2ccccc12)N1c2ccccc2Sc2ccccc21	none (no result: MEKK2 WT-MEK5, MEKK2 mut-MEK5, MEKK3 PB1 HTS)
COc1ccc(Br)cc1C(=O)NC(=S)Nc1c(C)n(C)n(-c2ccccc2)c1=O	none
CCOC(=O)c1c(CSc2ccccc2)n(C)c2cc(Br)c(OC)c(O)c12	none
Cc1nc(CCN2C(=O)c3ccccc3C2=O)n[nH]1	none
CCOC(=O)NC(=O)c1cn(CCNCCO)c(=O)[nH]c1=O	none
CCc1cc2c(=O)n(-c3ccccc3)c(=S)[nH]c2s1	UBC13 polyUb 48 | Casp3 counter inactive | UBC13 conf inconclusive
NS(=O)(=O)c1ccc(CCNC(=O)c2cc3ccccc3s2)cc1	none
c1ccc(CCCCN2C(Nc3ccccc3)=NC[C@@H]2Cc2ccccc2)cc1	UBC13 polyUb 49 (no result: MEKK2 WT-MEK5, MEKK2 mut-MEK5, MEKK3 PB1 HTS) | Casp3 counter inactive | UBC13 conf inactive
O=C(CCN1C(=O)/C(=C/c2ccccc2Cl)SC1=S)NCCCN1CCOCC1	UBC13 polyUb 45 | Casp3 counter inactive | UBC13 conf 61
CCOC(=O)c1cc(-c2ccc(OC)cc2F)nc2c1c(C)nn2CCC#N	UBC13 polyUb 49 | Casp3 counter inactive | UBC13 conf inactive
CCC[C@@H](CN1CCC[C@H]1CN1C(N)=NC[C@H]1CC(C)C)N1C[C@@H]([C@H](C)CC)N(CCCC2CCCC2)C1=N	UBC13 polyUb 78 (no result: MEKK2 WT-MEK5, MEKK2 mut-MEK5, MEKK3 PB1 HTS) | Casp3 counter inactive | UBC13 conf 83
CCOC(=O)CC1C(=O)NCCN1c1nc2c(C)cccn2c(=O)c1/C=C1\SC(=S)N(CC(C)C)C1=O (centres undefined)	none (no result: UBC13 polyUb)
CCC(C)(C)NC(=O)CN(C(=O)c1snc(C(N)=O)c1N)c1ccc2c(c1)OCCO2	UBC13 polyUb 70 | Casp3 counter inactive | UBC13 conf 59
O=S(=O)(Oc1ccccc1N1CCCCC1)c1ccccc1	none
O=C(CCc1ccccc1)NC(c1cccs1)c1cc(Cl)c2cccnc2c1O (centres undefined)	none (no result: UBC13 polyUb)
Cc1nc2ccccc2c(=O)n1NC(=O)/C=C/c1ccc(Br)cc1	UBC13 polyUb 60 | Casp3 counter inactive | UBC13 conf 53
Cn1c(=O)c2c(ncn2Cc2cccc(Cl)c2)n(C)c1=O	UBC13 polyUb 74 | Casp3 counter inactive | UBC13 conf 75
COc1ccc(C(=O)Nn2c(C)nc3ccccc3c2=O)cc1	UBC13 polyUb 82 | Casp3 counter inactive | UBC13 conf 84
Cc1cccc(C)c1NC(=O)CN(C1CCCCC1)S(C)(=O)=O	none
CC[C@H](CO)Nc1nc(Nc2cccc(Cl)c2)c2ncn(C(C)C)c2n1	UBC13 polyUb 77 | Casp3 counter inactive | UBC13 conf 67
CC(=O)c1ccc(NC(=O)c2ccc(-n3cnnn3)cc2)cc1	none (no result: MEKK2 WT-MEK5, MEKK2 mut-MEK5, MEKK3 PB1 HTS)
COc1ccccc1C(=O)NC(CCSC)C(=O)OC(C)C(=O)NC1CC1 (centres undefined)	none (no result: MEKK2 WT-MEK5, MEKK2 mut-MEK5, MEKK3 PB1 HTS)
CN(C)CCNC=C(C(=O)Nc1ccc(Cl)cc1Cl)C(=O)Nc1ccc(Cl)cc1Cl	UBC13 polyUb 56 | Casp3 counter inactive | UBC13 conf 80
O=C(NCc1cccnc1)c1ccccc1[N+](=O)[O-]	none
O=c1c2cc(N3CCOCC3)ccc2[nH]c(=S)n1Cc1ccccc1Cl	UBC13 polyUb 45 | Casp3 counter inactive | UBC13 conf inconclusive
O/N=C/c1ccc(-c2ccccc2OC(F)(F)F)o1	none
CCN1C(=O)c2cccc3c(NC(=O)c4ccc(S(=O)(=O)N5CCOCC5)cc4)ccc1c23	UBC13 polyUb 70 | Casp3 counter inactive | UBC13 conf 83
O=S(=O)(c1cccc2nsnc12)N1CCN(c2ccccc2F)CC1	none
CCCOc1ccc(C(=O)Nn2c(C)nc3ccccc3c2=O)cc1	UBC13 polyUb 96 | Casp3 counter inactive | UBC13 conf 108
COC(=O)C1=C(C)N(Cc2ccccc2)C(=NCC(C)C)N[C@H]1c1cccc(C(F)(F)F)c1	UBC13 polyUb 72 (no result: MEKK2 WT-MEK5, MEKK2 mut-MEK5, MEKK3 PB1 HTS) | Casp3 counter inactive | UBC13 conf 74
Cc1cnc(C(=O)OCc2ccc(Br)cc2)cn1	none
COc1ccc(NC2CC(=O)N(c3cc([N+](=O)[O-])ccc3C)C2=O)cc1 (centres undefined)	none
COCCNc1nc2c(-c3cccc(C(F)(F)F)c3)nnn2c2ccccc12	UBC13 polyUb 47 | Casp3 counter inactive | UBC13 conf inconclusive
NC(=O)CSc1nnc2ccc(-c3ccc(F)cc3)nn12	none
CSCCC(NC(=O)COc1ccccc1)C(=O)N1CCCC(C(F)(F)F)C1 (centres undefined)	none (no result: MEKK2 WT-MEK5, MEKK2 mut-MEK5, MEKK3 PB1 HTS)
Cc1nn(-c2ccccc2)c(Cl)c1/C=N/NC(=O)CNc1n[nH]c(=O)[nH]c1=O	none
CC1CC(C)(C)CC2(C1)NC(=O)N(CC(=O)Nc1ccc3[nH]c(=O)[nH]c3c1)C2=O (centres undefined)	UBC13 polyUb 77 (no result: MEKK2 WT-MEK5, MEKK2 mut-MEK5, MEKK3 PB1 HTS) | Casp3 counter inactive | UBC13 conf inactive
N#C/C(=C\c1cn(Cc2ccccc2)c2ccccc12)C(=O)NCc1ccco1	none
O=C(Cc1csc(Nc2nc(=S)[nH]c3ccccc23)n1)N1CCN(c2cccc(C(F)(F)F)c2)CC1	none
COC(=O)C1=C(C)N(Cc2ccccc2)C(=NCc2ccccc2)N[C@H]1c1cccc(C(F)(F)F)c1	UBC13 polyUb 76 (no result: MEKK2 WT-MEK5, MEKK2 mut-MEK5, MEKK3 PB1 HTS) | Casp3 counter inactive | UBC13 conf 82
CCOC(=O)c1sc2nc(C3CC3)cc(-c3ccc(OC)cc3)c2c1N	UBC13 polyUb 48 | Casp3 counter inactive | UBC13 conf inconclusive
C#CCOCCOCCOCCNc1nc(N2CCN(C(=O)CCCCCCCCCCNC(=O)[C@H]([C@@H](C)CC)n3cc(CCCCN=C(N)N)nn3)CC2)nc(N2CCN(C(=O)CCCCCCCCCCNC(=O)[C@H](CCCCN)n3cc(C)nn3)CC2)n1	UBC13 polyUb 124 (no result: MEKK2 WT-MEK5, MEKK2 mut-MEK5, MEKK3 PB1 HTS) | Casp3 counter inactive | UBC13 conf 127
CC(=O)c1c(C)[nH]c(C(=O)COC(=O)c2ccc(Cl)nc2)c1C	none (no result: MEKK2 WT-MEK5, MEKK2 mut-MEK5, MEKK3 PB1 HTS)
O=C(NCCCN1CCCC1=O)c1cc(-c2ccc3c(c2)OCO3)nc2ccccc12	none
